From PubChem
CD40 NFkB inh = inhibitors of CD40-induced NF-kB signaling, primary screen, BL2 cells, luciferase reporter, single point | CD40L-induced, 4 h | inhibition, % at 10 µM | 0.94% of 83,000 active | AID 1053188, 2014;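 active = mean inhibition of at least 50% with a set share of replicates also reaching that level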;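 also: 0% = neutral control wells and 100% = IKK inhibitor VII at 50 µM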
An asterisk follows results filed as active; ! = a repeat was not active; [ ] = remark or other dose. Many of the other results were omitted from the sample, so hits are more common in it than they were.

SMILES | CD40 NFkB inh
C[C@@H]1CN([C@H](C)CO)C(=O)CCCn2cc(nn2)CO[C@@H]1CN(C)C(=O)c1cc(-c2ccccc2)on1 | 9.6[25 µM]
COc1cccc(C#Cc2ccc([C@H]3[C@@H](CO)N(C(=O)C4CCCC4)[C@H]3C#N)cc2)c1 | -1.7
Cc1ccccc1C(=O)N1CCC(C(=O)Nc2nc3ccc(F)cc3s2)CC1 | 56.1*
O=C(C[C@H]1CC[C@H]2NC[C@H](O)COC[C@@H]2O1)NCc1ccc2c(c1)OCO2 | -3.6[25 µM]
O=C(Cn1ncc(Cl)c(Cl)c1=O)c1ccc2c(c1)OCCO2 | 97.8*
CC(C)NC(=O)Nc1ccc2c(c1)CC(=O)N(C)C[C@@H](C)[C@H](CN(C)C)O2 | 2.9
Cc1cc(N)c2ccccc2n1 | 3.4
C[C@H]1CCCCO[C@H](CN(C)Cc2ccc(C(F)(F)F)cc2)[C@@H](C)CN([C@@H](C)CO)C(=O)c2cc(NC(=O)Nc3cccc4ccccc34)ccc2O1 | 53.1*[25 µM]
O=C(COc1cccnc1[N+](=O)[O-])Nc1c(Cl)cccc1Cl | 4.5
O=c1[nH]c(=O)n(C2CCCO2)cc1F (stereo not given) | 2.1
O=C(C[C@H]1CC[C@@H]2[C@H](COC[C@H](O)CN2C(=O)c2cnccn2)O1)N1CCN(c2ccccc2)CC1 | 5.7[25 µM]
COc1ccc(OC)c(NC(=O)CN(Cc2ccc(F)cc2)C2CCCCC2)c1 | 19.9
c1ccc(N2CCN(c3nc4cc5c(cc4s3)OCCO5)CC2)cc1 | -76.0
COc1ccccc1S(=O)(=O)N(C)C[C@H]1OCc2ccccc2-c2ccccc2C(=O)N([C@@H](C)CO)C[C@@H]1C | -3.0[25 µM]
CC(C)N(C[C@H]1N[C@H](CO)[C@@H]1c1ccccc1)C(=O)CN1CCOCC1 | -1.1[25 µM]
Cc1cnc(NC(=O)c2cc3ccccc3o2)s1 | 56.0*
C[C@@H]1CN([C@@H](C)CO)C(=O)Cc2cc(NS(=O)(=O)c3ccc(F)cc3)ccc2O[C@@H]1CN(C)Cc1ccncc1 | 3.3[25 µM]
COc1ccccc1CNC(=O)C[C@@H]1CC[C@@H]2[C@@H](COc3ccc(NC(C)=O)cc3C(=O)N2C)O1 | -1.4[25 µM]
O=C(CNC(=O)C1CCCCC1)OCC(=O)c1ccc(F)cc1 | -8.6
C[C@@H]1CN([C@H](C)CO)C(=O)c2ccccc2-c2ccccc2CO[C@@H]1CN(C)C(=O)Nc1ccnc(N2CCOCC2)c1 | -1.7[25 µM]
Cc1ccc(S(=O)(=O)Nc2ccc3c(c2)C(=O)N([C@@H](C)CO)C[C@@H](C)[C@@H](CN(C)S(=O)(=O)c2cccs2)OCCCC[C@@H](C)O3)cc1 | 20.3[25 µM]
O=C(O)CCCCCN1C(=O)/C(=C/c2cn(-c3ccccc3)nc2-c2cccs2)SC1=S | -3.8
Cc1noc(C)c1C(=O)N(C)C[C@H]1OCc2ccccc2-c2c(n(C)c3ccccc23)C(=O)N([C@H](C)CO)C[C@@H]1C | 5.3
CC(=O)N1C[C@@H]2C(c3ccc(Br)cc3)[C@H](C1)N2C(C)=O (stereo not given in full) | -3.4
Cc1cc(C(=O)COC(=O)CNC(=O)c2ccccc2)c(C)n1CC1CCCO1 (stereo not given) | 57.9*
SMILES | CD40 NFkB inh
CS(=O)(=O)N1Cc2cc(C(=O)O)nc(-c3cccc(-c4ccccc4F)c3)c2[C@@H]1CCO | -8.2[25 µM]
O=C(c1ccccc1)N1CCN(C(=O)N2CCOCC2)CC1 | 7.8
C[C@@H](NC(=O)C[C@H]1CC[C@H]2[C@@H](COC[C@H](O)CN2C(=O)Nc2cccc(Cl)c2)O1)c1ccccc1 | 3.4[25 µM]
C[C@H](CO)N1C[C@H](C)[C@@H](CN(C)Cc2ccc(C(=O)Nc3ccccc3N)cc2)OCc2cnnn2CCCC1=O | -29.5[25 µM]
CCC(=O)c1ccc2c(c1)OCCO2 | 0.4
COc1cc(C=NOC(=O)Nc2ccccc2)cc(OC)c1OC | -25.6
O=C(CN1C(=O)C2CCCCC2C1=O)Nc1nc2ccc(F)cc2s1 (stereo not given) | -5.4
CC(C)[C@@H](C)NC(=O)N(C)C[C@@H]1OCc2ccccc2-c2ccccc2C(=O)N([C@@H](C)CO)C[C@@H]1C | -1.5
C[C@@H]1CN([C@@H](C)CO)C(=O)c2c(c3ccccc3n2C)-c2ccccc2CO[C@@H]1CN(C)C(=O)Nc1cccc(C(F)(F)F)c1 | 23.6[25 µM]
O=C1N[C@H](c2ccccc2)COCc2cn(nn2)CC[C@H]1Cc1ccc(C(F)(F)F)cc1 | -4.8[25 µM]
COc1ccc(CN(C)C[C@@H]2Oc3ccc(NC(=O)Nc4c(C)noc4C)cc3C(=O)N([C@@H](C)CO)C[C@@H]2C)cc1 | -3.3[25 µM]
CN1CCN(C(=O)C[C@H]2CC[C@H]3[C@@H](COC[C@H](O)CN3C(=O)Nc3ccc4c(c3)OCO4)O2)CC1 | -39.0[25 µM]
CN1C(=O)c2cc(NC(=O)C3CC3)ccc2OC[C@@H]2O[C@@H](CC(=O)NCCc3ccncc3)CC[C@@H]21 | -6.6
C[C@@H]1CN([C@@H](C)CO)C(=O)Cc2cc(NC(=O)Cc3cn(C)c4ccccc34)ccc2O[C@@H]1CN(C)C(=O)Nc1ccccc1 | -3.5
COCC(=O)N1C[C@@H]2[C@H](c3ccccc31)[C@H](CO)N2C(=O)C1CCCC1 | 9.4[25 µM]
Cn1c(CO)nc2cc(N)ccc21 | 49.7*
C[C@@H]1CN([C@H](C)CO)C(=O)CCCn2cc(nn2)CO[C@@H]1CN(C)S(=O)(=O)c1ccc2c(c1)OCCCO2 | 6.6[25 µM]
COc1ccccc1NC(=O)N1C[C@@H]2[C@H](c3ccccc31)[C@H](CO)N2Cc1ccccc1F | -6.4[25 µM]
Cc1cc(C(=O)Nc2cccc3c2O[C@@H](CN(C)C(=O)NC2CCCCC2)[C@@H](C)CN([C@H](C)CO)C3=O)n(C)n1 | -3.2
O=S(=O)(c1cccs1)N1CCCCN2[C@@H](CO)[C@H](c3ccc(Br)cc3)[C@@H]2C1 | 6.4[25 µM]
CCC(=O)O[C@]1(C(=O)CCl)[C@@H](C)C[C@H]2[C@@H]3CCC4=CC(=O)C=C[C@]4(C)[C@@]3(F)[C@@H](O)C[C@@]21C | 44.8*
CNC(=O)C1OC(n2cnc3c(NCc4cccc(I)c4)nc(Cl)nc32)C(O)C1O (stereo not given) | 5.4[25 µM]
C[C@@H]1CN([C@@H](C)CO)C(=O)c2cc(NC(=O)Nc3ccc4c(c3)OCO4)ccc2O[C@@H](C)CCCCO[C@H]1CN(C)C(=O)Nc1ccccc1 | 2.9
CNC[C@H]1Oc2ccc(NS(=O)(=O)c3c(C)noc3C)cc2CC(=O)N([C@H](C)CO)C[C@H]1C | -8.1
CO[C@@H](CN(C)CC1CCOCC1)[C@H](C)CN(C(=O)Nc1ccc(F)cc1)[C@@H](C)CO | -10.8[25 µM]
SMILES | CD40 NFkB inh
C[C@@H]1CN([C@H](C)CO)C(=O)c2cc(NC(=O)Nc3cccc4ccccc34)ccc2O[C@@H](C)CCCCO[C@@H]1CN(C)Cc1ccc(C(F)(F)F)cc1 | 32.2[25 µM]
O=C(NCc1ccccn1)c1cc(-c2ccccc2)on1 | -24.5
CC1CC(C)C(=O)C(C(CC2CC(=O)NC(=O)C2)OC(=O)CC(=O)c2ccccc2)C1 (stereo not given) | 56.4*
CC(=O)OC1CCC2(C)C(CCC3C4CC=C(C(C)=O)C4(C)OC(=O)CC32)C1 (stereo not given) | 97.8*
O=C(C[C@@H]1CC[C@@H]2[C@H](COC[C@H](O)CN2Cc2cc(F)ccc2F)O1)NCc1ccc(Oc2ccccc2)cc1 | 63.4*[25 µM]
C[C@H]1C[C@H]2[C@@H]3CCC4=CC(=O)C=C[C@]4(C)[C@@]3(Cl)[C@@H](O)C[C@]2(C)[C@@]1(O)C(=O)CO | 29.5
O=S(=O)(Nc1ccccc1)c1ccc(S(=O)(=O)N2CCCC2)cc1 | 1.9
CN1CCN(C(=O)C[C@@H]2CC[C@@H]3[C@H](COC[C@H](O)CN3C(=O)Nc3ccc4c(c3)OCO4)O2)CC1 | -37.3[25 µM]
N#C[C@@H]1[C@H](c2ccc(C#CC3CCCCC3)cc2)[C@@H](CO)N1C(=O)Nc1ccc(F)cc1 | 77.2*[25 µM]
COc1ccc(C(=O)C23CC4CC(C2)CC(C(=O)c2ccc(OC)cc2)(C4)C3)cc1 | 9.0
O=C(C[C@H]1C[C@H]2c3cc(NC(=O)NC4CCCC4)ccc3O[C@H]2[C@@H](CO)O1)NCCc1ccccc1 | -1.5
O=C1C=C(c2c(O)ccc3ccccc23)c2ccccc2C1=O | 72.7*
c1cc2c(cc1C1=NNC(=NC3CC3)SC1)OCCO2 | 91.8*
COc1ccc(C(=O)/C=C/Sc2nc3ccccc3o2)cc1 | 75.2*
c1ccc(CN=C2NN=C(c3cc4ccccc4o3)CS2)cc1 | -12.4
COc1cc(/C=N/n2cnnc2)ccc1OCC(=O)N1CCOCC1 | 6.4
CN(C)C(=O)C[C@H]1C[C@@H]2c3cc(NC(=O)Nc4ccc(F)cc4)ccc3O[C@@H]2[C@@H](CO)O1 | -8.1[25 µM]
C[C@@H]1CN(C)C(=O)c2cc(N(C)C)ccc2O[C@@H]1CN(C)S(C)(=O)=O | 8.2
Cc1ccc(N2CC(C(=O)Nc3nccs3)CC2=O)cc1Cl (stereo not given) | 60.9*
CC(=O)N(C)C[C@H]1Oc2ccc(NC(=O)NC(C)C)cc2CC(=O)N(C)C[C@H]1C | -4.2
C/C=C/c1ccc([C@H]2[C@@H](CN(C)C(=O)C3CC3)N(C(=O)CC)[C@H]2CO)cc1 | 20.7
COc1ccc([C@H]2C/C=C\C[C@H](c3ccc4c(c3)OCO4)NC(=O)[C@H](c3ccccc3)CC(=O)N2)c(OC)c1 | -7.5[25 µM]
